Paper PMC5349851, “Combinatorial bZIP dimers display complex DNA-binding specificity landscapes”

How the values were obtained:
Assay in all cases: SELEX-seq (CSI, HT-SELEX, round 3); SELEX-seq: 1x PBS (10 mM phosphate, 137 mM NaCl, 2.7 mM KCl) pH 7.6, 2.5 mM DTT, 50 ng/ul poly dI-dC, 0.1% BSA, 50 nM biotinylated bZIP (1:3 with partner for heterodimers), 100 nM library, room temperature, 1 h, 3 rounds; high values mean tight binding
Conditions in all cases: protein: recombinant;recombinant; copies: 1;1; dsDNA, one strand shown
[1] = biological target: T1, ATF5;BATF2 (Homo sapiens;Homo sapiens, UniProt Q9Y2D1;Q8N1L9 199-275;8-85, |)
T1 sequence 1: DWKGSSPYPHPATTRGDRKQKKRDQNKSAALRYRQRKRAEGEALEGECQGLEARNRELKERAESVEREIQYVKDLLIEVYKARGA
T1 sequence 2: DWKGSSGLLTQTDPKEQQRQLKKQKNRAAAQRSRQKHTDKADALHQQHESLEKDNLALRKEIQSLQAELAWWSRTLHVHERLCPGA

[2] = biological target: NFE2;MAFG (Homo sapiens;Homo sapiens, UniProt Q16621;O15525 221-337;25-124, |)
[3] = biological target: NFE2L1;MAFG (Homo sapiens;Homo sapiens, UniProt Q14494;O15525 609-725;25-124, |)
[4] = biological target: T2, HLF;HLF (Homo sapiens;Homo sapiens, UniProt Q16534;Q16534 216-293;216-293, |)
T2 sequence 1: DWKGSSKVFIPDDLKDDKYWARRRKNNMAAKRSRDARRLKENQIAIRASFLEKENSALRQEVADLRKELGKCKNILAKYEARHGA
T2 sequence 2: T2 sequence 1

[5] = biological target: T3, NFIL3;NFIL3 (Homo sapiens;Homo sapiens, UniProt Q16649;Q16649 64-134;64-134, |)
T3 sequence 1: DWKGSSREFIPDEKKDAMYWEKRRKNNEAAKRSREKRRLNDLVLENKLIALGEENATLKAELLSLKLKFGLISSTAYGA
T3 sequence 2: T3 sequence 1

[6] = biological target: MAFG;MAFG (Homo sapiens;Homo sapiens, UniProt O15525;O15525 25-124;25-124, |)
[7] = biological target: MAFB;FOSL1 (Homo sapiens;Homo sapiens, UniProt Q9Y5Q3;P15407 212-305;96-169, |)
[8] = biological target: MAFB;ATF5 (Homo sapiens;Homo sapiens, UniProt Q9Y5Q3;Q9Y2D1 212-305;199-275, |)
[9] = biological target: ATF5;ATF6B (Homo sapiens;Homo sapiens, UniProt Q9Y2D1;Q99941 199-275;316-391, |)
[10] = biological target: T4, ATF5;CREBZF (Homo sapiens;Homo sapiens, UniProt Q9Y2D1;Q9NS37 199-275;195-272, |)
T4 sequence 1: T1 sequence 1
T4 sequence 2: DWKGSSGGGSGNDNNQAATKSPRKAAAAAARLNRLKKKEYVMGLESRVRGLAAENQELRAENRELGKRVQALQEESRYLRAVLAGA

[11] = biological target: T5, ATF5;CREB3L3 (Homo sapiens;Homo sapiens, UniProt Q9Y2D1;Q68CJ9 199-275;234-311, |)
T5 sequence 1: T1 sequence 1
T5 sequence 2: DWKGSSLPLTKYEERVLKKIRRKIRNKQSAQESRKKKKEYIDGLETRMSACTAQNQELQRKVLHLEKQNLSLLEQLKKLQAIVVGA

[12] = biological target: ATF6B;ATF6B (Homo sapiens;Homo sapiens, UniProt Q99941;Q99941 316-391;316-391, |)
[13] = biological target: ATF6;ATF6 (Homo sapiens;Homo sapiens, UniProt P18850;P18850 297-371;297-371, |)
[14] = biological target: T6, CREB1;CREB1 (Homo sapiens;Homo sapiens, UniProt P16220;P16220 260-327;260-327, |)
T6 sequence 1: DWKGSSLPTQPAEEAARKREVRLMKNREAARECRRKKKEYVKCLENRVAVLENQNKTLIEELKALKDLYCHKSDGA
T6 sequence 2: T6 sequence 1

[15] = biological target: T7, CREB3;CREB3 (Homo sapiens;Homo sapiens, UniProt O43889;O43889 141-221;141-221, |)
T7 sequence 1: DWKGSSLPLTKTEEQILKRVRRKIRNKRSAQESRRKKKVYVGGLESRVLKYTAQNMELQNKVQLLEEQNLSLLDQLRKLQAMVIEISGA
T7 sequence 2: T7 sequence 1

[16] = biological target: T8, NFE2;NFE2 (Homo sapiens;Homo sapiens, UniProt Q16621;Q16621 221-337;221-337, |)
T8 sequence 1: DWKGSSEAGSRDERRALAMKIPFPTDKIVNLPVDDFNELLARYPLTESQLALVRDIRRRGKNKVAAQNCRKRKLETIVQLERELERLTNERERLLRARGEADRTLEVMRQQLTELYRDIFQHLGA
T8 sequence 2: T8 sequence 1

Sequence of MAFB;FOSL1 (Q9Y5Q3 other isoform, or with tags, fused parts or gaps |, chain 1 of 2): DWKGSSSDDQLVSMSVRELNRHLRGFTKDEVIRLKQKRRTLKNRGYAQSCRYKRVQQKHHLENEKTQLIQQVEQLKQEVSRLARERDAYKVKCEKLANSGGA
Sequence of MAFB;FOSL1 (P15407 other isoform, or with tags, fused parts or gaps |, chain 2 of 2): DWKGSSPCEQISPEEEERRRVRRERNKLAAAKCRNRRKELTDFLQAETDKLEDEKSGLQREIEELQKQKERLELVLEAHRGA
Sequence of ATF6;ATF6 (P18850 other isoform, or with tags, fused parts or gaps |, chain 1 of 2): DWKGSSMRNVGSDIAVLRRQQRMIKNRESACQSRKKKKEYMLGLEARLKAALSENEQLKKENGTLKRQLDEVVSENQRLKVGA
Sequence of ATF6;ATF6 (P18850 other isoform, or with tags, fused parts or gaps |, chain 2 of 2): as the sequence (P18850 other isoform, or with tags, fused parts or gaps |, chain 1 of 2) above
Sequence of ATF5;ATF6B (Q99941 other isoform, or with tags, fused parts or gaps |): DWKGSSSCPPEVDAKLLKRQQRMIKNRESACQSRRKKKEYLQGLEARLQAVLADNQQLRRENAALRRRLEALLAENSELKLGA
Sequence of ATF6B;ATF6B (Q99941 other isoform, or with tags, fused parts or gaps |, chain 1 of 2): as the sequence (Q99941 other isoform, or with tags, fused parts or gaps |) above
Sequence of ATF6B;ATF6B (Q99941 other isoform, or with tags, fused parts or gaps |, chain 2 of 2): as the sequence (Q99941 other isoform, or with tags, fused parts or gaps |) above

Sequence	binding signal [1]	binding signal [2]	binding signal [3]	binding signal [4]	binding signal [5]	binding signal [6]	binding signal [7]	binding signal [8]	binding signal [9]	binding signal [10]	binding signal [11]	binding signal [12]	binding signal [13]	binding signal [14]	binding signal [15]	binding signal [16]
ATGATGCAAT	0.02 relative CSI intensity (max = 1)	0.0058 relative CSI intensity (max = 1)	0.00579 relative CSI intensity (max = 1)	0.0587 relative CSI intensity (max = 1)	0.107 relative CSI intensity (max = 1)	0.00357 relative CSI intensity (max = 1)	0.00125 relative CSI intensity (max = 1)	0.00407 relative CSI intensity (max = 1)	0.0122 relative CSI intensity (max = 1)	0.00335 relative CSI intensity (max = 1)						
CCTGACGTCA	0.0163 relative CSI intensity (max = 1)	0.00227 relative CSI intensity (max = 1)			0.00977 relative CSI intensity (max = 1)		0.0285 relative CSI intensity (max = 1)	0.0743 relative CSI intensity (max = 1)	0.0183 relative CSI intensity (max = 1)	0.0084 relative CSI intensity (max = 1)	0.00229 relative CSI intensity (max = 1)	0.00121 relative CSI intensity (max = 1)	0.00545 relative CSI intensity (max = 1)	0.0218 relative CSI intensity (max = 1)	0.0218 relative CSI intensity (max = 1)	
ATGACGTAAT	0.174 relative CSI intensity (max = 1)	0.00855 relative CSI intensity (max = 1)	0.0021 relative CSI intensity (max = 1)	0.728 relative CSI intensity (max = 1)	0.7 relative CSI intensity (max = 1)	0.0106 relative CSI intensity (max = 1)	0.00946 relative CSI intensity (max = 1)	0.0179 relative CSI intensity (max = 1)	0.0108 relative CSI intensity (max = 1)	0.0175 relative CSI intensity (max = 1)	0.00383 relative CSI intensity (max = 1)	0.00248 relative CSI intensity (max = 1)	0.0093 relative CSI intensity (max = 1)	0.00977 relative CSI intensity (max = 1)	0.0113 relative CSI intensity (max = 1)	0.00452 relative CSI intensity (max = 1)
ATGACGTCAT	0.86 relative CSI intensity (max = 1)	0.0346 relative CSI intensity (max = 1)	0.0138 relative CSI intensity (max = 1)	0.205 relative CSI intensity (max = 1)	0.344 relative CSI intensity (max = 1)	0.0131 relative CSI intensity (max = 1)	0.196 relative CSI intensity (max = 1)	0.148 relative CSI intensity (max = 1)	1 relative CSI intensity (max = 1)	1 relative CSI intensity (max = 1)	1 relative CSI intensity (max = 1)	0.0846 relative CSI intensity (max = 1)	0.437 relative CSI intensity (max = 1)	0.577 relative CSI intensity (max = 1)	0.325 relative CSI intensity (max = 1)	0.112 relative CSI intensity (max = 1)
ATGACGGAAT			0.00175 relative CSI intensity (max = 1)		0.00935 relative CSI intensity (max = 1)	0.00454 relative CSI intensity (max = 1)				0.0025 relative CSI intensity (max = 1)						
ATGACGCAAT	0.0275 relative CSI intensity (max = 1)	0.00814 relative CSI intensity (max = 1)	0.00759 relative CSI intensity (max = 1)	0.245 relative CSI intensity (max = 1)	0.224 relative CSI intensity (max = 1)		0.00163 relative CSI intensity (max = 1)	0.00342 relative CSI intensity (max = 1)	0.00498 relative CSI intensity (max = 1)	0.0123 relative CSI intensity (max = 1)			0.00207 relative CSI intensity (max = 1)		0.00195 relative CSI intensity (max = 1)	0.0016 relative CSI intensity (max = 1)
